Source: PubChem BioAssay (NCATS)
Results filed as inconclusive are left out. Calls of active or inactive are those of the source. Calls come from the whole dose curve; as a rule, active = well fitted inhibition curve with a large enough effect; inconclusive = small, poorly fitted or top-dose-only effect; inactive = flat fitted curve, though single readings scatter.

Tests used:
[1] = tested on: HB3; assay: qHTS profiling for inhibitors of Plasmodium falciparum proliferation (AID 504749); conditions: P. falciparum in erythrocytes, SYBR Green DNA, 72 h; series mostly up to 28.7 µM
Procedure, shortened: (§1)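 Three-day growth assay of blood-stage parasites in erythrocytes (0.3% parasitemia, 2.5% hematocrit) at 37 C, 5% CO2, quantified by SYBR Green DNA staining after overnight detergent lysis.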

[2] = tested on: ICS; assay: as above; conditions: P. falciparum in erythrocytes, SYBR Green DNA, 72 h; series mostly up to 28.7 µM
Procedure, shortened: as §1

[3] = tested on: JCK; assay: as above; conditions: P. falciparum in erythrocytes, SYBR Green DNA, 72 h; series mostly up to 28.7 µM
Procedure, shortened: as §1

[4] = tested on: P93_24; assay: as above; conditions: P. falciparum in erythrocytes, SYBR Green DNA, 72 h; series mostly up to 28.7 µM
Procedure, shortened: as §1

[5] = tested on: P94_40; assay: as above; conditions: P. falciparum in erythrocytes, SYBR Green DNA, 72 h; series mostly up to 28.7 µM
Procedure, shortened: as §1

[6] = tested on: PAD; assay: as above; conditions: P. falciparum in erythrocytes, SYBR Green DNA, 72 h; series mostly up to 28.7 µM
Procedure, shortened: as §1

[7] = tested on: PC15; assay: as above; conditions: P. falciparum in erythrocytes, SYBR Green DNA, 72 h; series mostly up to 28.7 µM
Procedure, shortened: as §1

[8] = tested on: PC26; assay: as above; conditions: P. falciparum in erythrocytes, SYBR Green DNA, 72 h; series mostly up to 28.7 µM
Procedure, shortened: as §1

[9] = tested on: PC49; assay: as above; conditions: P. falciparum in erythrocytes, SYBR Green DNA, 72 h; series mostly up to 28.7 µM
Procedure, shortened: as §1

[10] = tested on: SC27B; assay: as above; conditions: P. falciparum in erythrocytes, SYBR Green DNA, 72 h; series mostly up to 28.7 µM
Procedure, shortened: as §1

[11] = tested on: TAB109; assay: as above; conditions: P. falciparum in erythrocytes, SYBR Green DNA, 72 h; series mostly up to 28.7 µM
Procedure, shortened: as §1

[12] = tested on: TAB113; assay: as above; conditions: P. falciparum in erythrocytes, SYBR Green DNA, 72 h; series mostly up to 28.7 µM
Procedure, shortened: as §1

[13] = tested on: TAB165; assay: as above; conditions: P. falciparum in erythrocytes, SYBR Green DNA, 72 h; series mostly up to 28.7 µM
Procedure, shortened: as §1

[14] = tested on: W2; assay: as above; conditions: P. falciparum in erythrocytes, SYBR Green DNA, 72 h; series mostly up to 28.7 µM
Procedure, shortened: as §1

[15] = tested on: CRL-7250; assay: Cytotoxic Profiling of Annotated Libraries Using Quantitative High-Throughput Screening (AID 1296008); conditions: Five cell lines viability, CellTiter-Glo ATP luminescence, 48-72 h; max response: active compounds read low; for max response: % is set by controls: 0 for no effect and ±100 for the full control effect
Procedure, shortened: (§2)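 Cytotoxicity was measured as CellTiter-Glo ATP luminescence, read after 10 min at room temperature. Compound treatment of the cells lasted 48 or 72 hr at 37 degrees Celsius in a qHTS format.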

[16] = tested on: HaCat; assay: as above; conditions: Five cell lines viability, CellTiter-Glo ATP luminescence, 48-72 h; max response: active compounds read low
Procedure, shortened: as §2

[17] = tested on: KB-3-1; assay: as above; conditions: Five cell lines viability, CellTiter-Glo ATP luminescence, 48-72 h; max response: active compounds read low
Procedure, shortened: as §2

[18] = tested on: NIH3T3; assay: as above; conditions: Five cell lines viability, CellTiter-Glo ATP luminescence, 48-72 h; max response: active compounds read low
Procedure, shortened: as §2

[19] = tested on: N140; assay: qHTS profiling for inhibitors of Plasmodium falciparum proliferation (AID 504749); conditions: P. falciparum in erythrocytes, SYBR Green DNA, 72 h; series mostly up to 28.7 µM
Procedure, shortened: as §1

[20] = tested on: HEK293; assay: Cytotoxic Profiling of Annotated Libraries Using Quantitative High-Throughput Screening (AID 1296008); conditions: Five cell lines viability, CellTiter-Glo ATP luminescence, 48-72 h; max response: active compounds read low; for max response: % is set by controls: 0 for no effect and ±100 for the full control effect
Procedure, shortened: as §2
Note: nearly all actives have a fitted effect of over 60% in size.
Potency is the fitted concentration of half-maximal effect.

COc1cc2c(cc1OC)C(C(C(=O)N(CCc1ccc(OC)c(OC)c1OC)CCc1ccc(OC)c(OC)c1OC)c1ccccc1)=NCC2 (stereo unspecified)
active: Potency [1] 5.01 µM | Potency [2] 0.199 µM | Potency [3] 10 µM | Potency [4] 2.24 µM | Potency [5] 2.51 µM | Potency [6] 1 µM | Potency [7] 2.51 µM | Potency [8] 4.78 µM | Potency [9] 1 µM | Potency [10] 2.24 µM | Potency [11] 3.16 µM | Potency [12] 2.82 µM | Potency [13] 1.26 µM | Potency [14] 1.07 µM
inactive: max response [15] -6.63% | outcome [16] | max response [17] 28% | max response [18] 0.673%

CN(C)CC/C=C1\c2ccccc2Sc2ccc(Cl)cc21
active: Potency [2] 10 µM | Potency [19] 12.6 µM | Potency [5] 10 µM | Potency [7] 11.2 µM | Potency [9] 11.2 µM | Potency [13] 7.94 µM | Potency [14] 2.69 µM
inactive: max response [15] -3.17% | outcome [16] | max response [17] -2.56% | max response [18] -4.42%

COc1cccc2c1C(=O)c1c(O)c3c(c(O)c1C2=O)C[C@@](O)(C(C)=O)C[C@@H]3O[C@H]1C[C@H](N)[C@H](O)[C@H](C)O1
active: Potency [1] 4.47 µM | Potency [2] 1.41 µM | Potency [3] 11.2 µM | Potency [19] 4.47 µM | Potency [4] 3.98 µM | Potency [5] 3.55 µM | Potency [6] 4.47 µM | Potency [7] 10 µM | Potency [8] 5.36 µM | Potency [9] 7.08 µM | Potency [10] 5.01 µM | Potency [11] 3.55 µM | Potency [12] 5.01 µM | Potency [13] 2.24 µM | Potency [14] 1.35 µM | Potency [15] 0.075 µM | Potency [20] 0.0473 µM | Potency [18] 0.133 µM

CC(=O)Oc1ccc2c(c1)CC[C@@H]1[C@@H]2CC[C@]2(C)[C@@H](O)CC[C@@H]12
inactive: max response [15] -2.1% | max response [16] -1.57% | max response [18] 2.78%

CN(C/C=C/c1ccccc1)Cc1cccc2ccccc12
inactive: max response [17] 4.5%
active: Potency [15] 26.6 µM | Potency [16] 21.1 µM

C[C@@H]1C[C@H]2[C@@H]3CCC4=CC(=O)C=C[C@]4(C)[C@@]3(F)[C@@H](O)C[C@]2(C)[C@H]1C(=O)CO
inactive: Potency [3] | Potency [5] | Potency [7] | Potency [9] | Potency [10] | Potency [11] | Potency [12] | max response [15] -8.13% | max response [16] -8.02% | max response [17] 11.3% | max response [18] -2.44%

CN1CCC(=C2c3ccccc3Sc3ccccc32)CC1
active: Potency [2] 5.62 µM | Potency [19] 10 µM | Potency [4] 10 µM | Potency [5] 10 µM | Potency [6] 12.6 µM | Potency [10] 11.2 µM | Potency [11] 11.2 µM | Potency [12] 11.2 µM | Potency [13] 7.94 µM | Potency [14] 2.13 µM
inactive: Potency [3] | Potency [9] | max response [15] -1.99% | outcome [16] | max response [17] -16.3% | max response [18] -14.3%

Cc1ccc(O)c2ncccc12
inactive: Potency [1] | Potency [3] | Potency [4] | Potency [6] | Potency [7] | Potency [8] | Potency [9] | Potency [10] | max response [15] -10.3% | max response [16] 2.26% | max response [17] -5.97%

O=C(OCC(O)CO)c1ccccc1Nc1ccnc2cc(Cl)ccc12 (stereo unspecified)
inactive: outcome [15] | max response [16] -6.51% | max response [17] 1.57%

CCCCOc1ccc(OCCCN2CCOCC2)cc1
inactive: Potency [1] | Potency [2] | Potency [3] | Potency [19] | Potency [4] | Potency [5] | Potency [6] | Potency [7] | Potency [8] | Potency [9] | Potency [10] | Potency [11] | Potency [12] | Potency [13] | Potency [14] | max response [15] 2.95% | max response [16] -3.82% | max response [17] 3.23%

CN=C(NC#N)NCCSCc1csc(N=C(N)N)n1
inactive: Potency [1] | Potency [2] | Potency [3] | Potency [19] | Potency [4] | Potency [5] | Potency [6] | Potency [7] | Potency [8] | Potency [9] | Potency [10] | Potency [12] | Potency [13] | Potency [14] | max response [15] 1.65% | max response [16] 3.38% | max response [18] 4.93%

C=C1C(=C/C=C2\CCC[C@]3(C)[C@@H]([C@H](C)/C=C/[C@@H](O)C4CC4)CC[C@@H]23)C[C@@H](O)C[C@@H]1O
inactive: outcome [15] | outcome [16] | max response [17] 29.7% | max response [18] -35.8%

C=C(CC)C(=O)c1ccc(OCC(=O)O)c(Cl)c1Cl
inactive: max response [15] -16.5% | max response [16] -11.5% | max response [17] -0.176% | max response [18] -16.2%
active: Potency [2] 10 µM | Potency [12] 14.1 µM | Potency [13] 12.6 µM

CCOC(=O)[C@H](CCc1ccccc1)N[C@@H](C)C(=O)N1Cc2ccccc2C[C@H]1C(=O)O
inactive: max response [15] -9.56% | outcome [16] | max response [17] 21.9% | max response [18] -19.6%

C=C1C[C@H]2[C@@H]3C=C(C)C4=CC(=O)CC[C@]4(C)[C@H]3CC[C@]2(C)[C@@]1(OC(C)=O)C(C)=O
inactive: max response [15] 1.09% | max response [16] -2.22% | max response [17] 17.3% | max response [18] -3.66%

c1ccc(OCc2ccc(CCCN3CCOCC3)cc2)cc1
inactive: Potency [1] | Potency [3] | Potency [19] | Potency [4] | Potency [5] | Potency [6] | Potency [7] | Potency [10] | Potency [11] | Potency [12] | Potency [13] | max response [15] -18% | max response [16] 1.82% | max response [17] 2.12%

CCN(CCCc1ccccc1)CCCc1ccccc1
inactive: Potency [1] | Potency [3] | Potency [6] | Potency [7] | Potency [8] | Potency [9] | Potency [10] | outcome [15] | max response [16] 0.9% | max response [17] -18.5%
active: Potency [14] 1.28 µM

C[C@]12CCC(=O)C=C1[C@@H]1C[C@@H]1[C@H]1[C@@H]3[C@@H]4C[C@@H]4[C@@]4(CCC(=O)O4)[C@@]3(C)CC[C@@H]12
inactive: outcome [15] | max response [16] -9.08% | max response [18] -5.26%
